Records with an inconclusive call do not appear. Calls of active or inactive are those of the source. The call rests on the fitted dose curve; in most records, active means well fitted curve in the direction sought with a large enough effect; inconclusive means small, poorly fitted or top-dose-only effect, or another doubt; inactive means no such curve, though single readings can be large; an effect the other way counts as inactive or inconclusive.
Tests used:
[1] = Quantitative High-Throughput drug screen in 47 multiple myeloma cell lines against the NCATS MIPE library collection: INA6_PLB cell viability assay (AID 1918965; further: nearly all actives have a fitted effect of over 55% in size; further: potency means the concentration at half of the fitted maximal effect)
How it was run: (§1)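 Luminescent ATP measurement with CellTiter-Glo gives viability, scaled between DMSO-only wells (100%) and media-only wells (0%). Cells, 500 per well, faced library compounds for 48 hours at 37C.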

[2] = Quantitative High-Throughput drug screen in 47 multiple myeloma cell lines against the NCATS MIPE library collection: H1112_PLB cell viability assay (AID 1918967; further: nearly all actives have a fitted effect of over 30% in size; further: potency means the concentration at half of the fitted maximal effect)
How it was run: (§2)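 CellTiter-Glo luminescence (ATP) after 48 h compound exposure, 37C/5% CO2; 500 cells/well; MIPE 4.0 approved/investigational drugs pinned in; DMSO = 100%, media only = 0% viability.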

[3] = Quantitative High-Throughput drug screen in 47 multiple myeloma cell lines against the NCATS MIPE library collection: Karpas25_ECACC cell viability assay (AID 1918968; further: potency means the concentration at half of the fitted maximal effect; nearly all actives have a fitted effect of over 35% in size)
How it was run: as §2

[4] = Quantitative High-Throughput drug screen in 47 multiple myeloma cell lines against the NCATS MIPE library collection: KMS12BM_JCRB cell viability assay (AID 1918971); further: potency means the concentration at half of the fitted maximal effect; nearly all actives have a fitted effect of over 35% in size
How it was run: (§3)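 Myeloma cell lines, 500 cells per well, exposed to MIPE 4.0 library compounds for 48 h at 37C, 5% CO2. Viability from ATP by CellTiter-Glo luminescence; normalised to DMSO (100%) and media-only (0%) wells.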

[5] = Quantitative High-Throughput drug screen in 47 multiple myeloma cell lines against the NCATS MIPE library collection: KMS12PE_JCRB cell viability assay (AID 1918972); further: nearly all actives have a fitted effect of over 30% in size; further: potency means the concentration at half of the fitted maximal effect
How it was run: as §1

[6] = Quantitative High-Throughput drug screen in 47 multiple myeloma cell lines against the NCATS MIPE library collection: MOLP8_DSMZ cell viability assay (AID 1918977); further: potency means the concentration at half of the fitted maximal effect; nearly all actives have a fitted effect of over 45% in size
How it was run: (§4)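 qHTS format: cells plated (500/well), pin-dosed with MIPE 4.0 compounds, kept 48 h at 37 °C. Readout was CellTiter-Glo luminescence, median RLU.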

[7] = Quantitative High-Throughput drug screen in 47 multiple myeloma cell lines against the NCATS MIPE library collection: OCIMY1_PLB cell viability assay (AID 1918979); further: nearly all actives have a fitted effect of over 35% in size; further: potency means the concentration at half of the fitted maximal effect
How it was run: as §4

[8] = Quantitative High-Throughput drug screen in 47 multiple myeloma cell lines against the NCATS MIPE library collection: MM1S_ATCC cell viability assay (AID 1918980); further: potency means the concentration at half of the fitted maximal effect; nearly all actives have a fitted effect of over 45% in size
How it was run: as §4

[9] = Quantitative High-Throughput drug screen in 47 multiple myeloma cell lines against the NCATS MIPE library collection: KMS21BM_JCRB cell viability assay (AID 1918974); details: ATP luminescence, 48 h; viability: at 45.8 µM (top of the series); further: potency means the concentration at half of the fitted maximal effect
How it was run: as §2

[10] = Quantitative High-Throughput drug screen in 47 multiple myeloma cell lines against the NCATS MIPE library collection: KMS26_JCRB cell viability assay (AID 1918975); further: nearly all actives have a fitted effect of over 45% in size; further: potency means the concentration at half of the fitted maximal effect
How it was run: as §3

[11] = Quantitative High-Throughput drug screen in 47 multiple myeloma cell lines against the NCATS MIPE library collection: JJN3_DSMZ cell viability assay (AID 1918966; further: potency means the concentration at half of the fitted maximal effect; nearly all actives have a fitted effect of over 50% in size)
How it was run: as §2

[12] = Quantitative High-Throughput drug screen in 47 multiple myeloma cell lines against the NCATS MIPE library collection: KMS20_JCRB cell viability assay (AID 1918973); further: potency means the concentration at half of the fitted maximal effect; nearly all actives have a fitted effect of over 45% in size
How it was run: as §2

[13] = Quantitative High-Throughput drug screen in 47 multiple myeloma cell lines against the NCATS MIPE library collection: MMM1_PLB cell viability assay (AID 1918976); further: potency means the concentration at half of the fitted maximal effect; nearly all actives have a fitted effect of over 35% in size
How it was run: as §4

[14] = Quantitative High-Throughput drug screen in 47 multiple myeloma cell lines against the NCATS MIPE library collection: JIM3_ECACC cell viability assay (AID 1918963)
How it was run: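 qHTS of the MIPE 4.0 collection: 500 myeloma cells/well, 48 h drug exposure at 37C in 5% CO2, then CellTiter-Glo for 5 min at room temperature before luminescence reading.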

[15] = Quantitative High-Throughput drug screen in 47 multiple myeloma cell lines against the NCATS MIPE library collection: NCIH929_DSMZ cell viability assay (AID 1918978); further: nearly all actives have a fitted effect of over 35% in size; further: potency means the concentration at half of the fitted maximal effect
How it was run: as §4

[16] = Quantitative High-Throughput drug screen in 47 multiple myeloma cell lines against the NCATS MIPE library collection: KMS27_JCRB cell viability assay (AID 1918970); details: KMS27 myeloma cells, CellTiter-Glo ATP viability, 48 h; viability (% of DMSO): at 45.8 µM (top of the series); further: nearly all actives have a fitted effect of over 30% in size; further: potency means the concentration at half of the fitted maximal effect
How it was run: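 Each line is seeded at 500 cells per well and treated with library compounds for 48 hours under 37 °C, 5% CO2. CellTiter-Glo is then added for 5 min at room temperature before median relative luminescence is recorded.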

[17] = Quantitative High-Throughput drug screen in 47 multiple myeloma cell lines against the NCATS MIPE library collection: JIM1_ECACC cell viability assay (AID 1918964)
How it was run: as §2

Measured: Potency

COc1c(C)c2c(c(O)c1CC=C(C)CCC(=O)OCCN1CCOCC1)C(=O)OC2
active: [1] 1.87 µM | [2] 3.32 µM | [3] 4.18 µM | [4] 4.18 µM | [5] 3.72 µM | [6] 2.96 µM | [7] 10.5 µM | [8] 6.62 µM

CCC(=O)N1CCN(c2ccc(-n3c(=O)ccc4cnc5ccc(-c6cnc7ccccc7c6)cc5c43)cc2C(F)(F)F)CC1
active: [1] 0.0148 µM | [3] 0.0332 µM | [4] 0.0047 µM | [9] 0.0372 µM | [10] 0.0743 µM | [6] 0.0332 µM | [8] 0.0662 µM

COc1ccc(-c2ccc3ncc4c(c3c2)n(-c2ccc(N3CCNCC3)c(C(F)(F)F)c2)c(=O)n4C)cn1
active: [11] 0.0066 µM | [2] 0.0935 µM | [4] 0.332 µM | [12] 0.0066 µM | [13] 0.0074 µM

CC(C)C[C@H](NC(=O)c1cc2ccccc2s1)C(=O)N1CCN(C(=O)[C@H](CO)NS(=O)(=O)c2ccc(Cl)cc2Cl)CC1
active: [14] 20.9 µM | [11] 18.7 µM | [2] 20.9 µM | [3] 26.4 µM | [4] 18.7 µM | [13] 18.7 µM | [15] 26.4 µM | [8] 23.5 µM

CCC[C@@H](NC(=O)[C@@H]1[C@H]2CCC[C@@H]2CN1C(=O)[C@@H](NC(=O)[C@@H](NC(=O)c1cnccn1)C1CCCCC1)C(C)(C)C)C(=O)C(=O)NC1CC1
inactive: [16] | [15]
active: [14] 20.9 µM | [2] 18.7 µM | [3] 18.7 µM | [5] 14.8 µM

CCOC(=O)[C@@H](N)CCC(=O)N[C@@H](CSCc1ccccc1)C(=O)N[C@@H](C(=O)OCC)c1ccccc1
active: [1] 18.7 µM | [11] 26.4 µM | [3] 23.5 µM | [16] 23.5 µM

CNC(=O)c1c(-c2ccc(F)cc2)oc2cc(N(CCO)S(C)(=O)=O)c(C3CC3)cc12
active: [3] 20.9 µM

N=C1SC(=Cc2ccc(-c3ccc4c(c3)C(=O)NC4=O)o2)C(=O)N1c1ccc(Br)cc1
inactive: [17] | [2] | [16]
active: [11] 2.96 µM | [4] 4.18 µM | [10] 4.18 µM | [13] 3.32 µM | [7] 4.18 µM | [8] 26.4 µM

COc1ccc(Cn2ccc3ccc(C(=O)NO)cc32)cc1
active: [1] 13.2 µM | [11] 11.8 µM | [3] 16.6 µM | [9] 5.9 µM | [15] 18.7 µM | [8] 16.6 µM
inactive: [17] | [2]

CCCCN(CCCC)CC(O)c1cc(Cl)cc2c1-c1ccc(Cl)cc1C2=Cc1ccc(Cl)cc1 (stereo not drawn)
active: [1] 18.7 µM | [11] 18.7 µM | [2] 26.4 µM | [3] 23.5 µM | [12] 11.8 µM | [13] 23.5 µM | [15] 26.4 µM | [8] 23.5 µM
inactive: [5]

Nc1ccc(-c2ccc3ncc4ccc(=O)n(-c5cccc(C(F)(F)F)c5)c4c3c2)cn1
active: [11] 0.0235 µM | [2] 0.0469 µM | [4] 0.0105 µM | [13] 0.0066 µM | [6] 0.0059 µM | [7] 0.0235 µM | [8] 0.0105 µM

C[C@@H]1[C@H](O)[C@@H](C)C=CC=CC=CC=CC=CC=CC=C[C@H](O[C@@H]2O[C@H](C)[C@H](O)[C@H](N)[C@@H]2O)C[C@@H]2O[C@](O)(C[C@@H](O)C[C@@H](O)[C@H](O)CC[C@@H](O)C[C@@H](O)CC(=O)O[C@H]1C)C[C@H](O)[C@@H]2C(=O)O
inactive: [15]
active: [14] 3.32 µM | [2] 3.32 µM | [3] 3.32 µM | [4] 2.09 µM | [8] 0.833 µM

CCCC1OC2C[C@@H]3[C@H]4CCC5=CC(=O)C=C[C@]5(C)[C@H]4C(O)C[C@]3(C)[C@]2(C(=O)CO)O1 (stereo partly drawn)
active: [3] 0.0132 µM | [4] 20.9 µM | [13] 0.0066 µM | [15] 0.296 µM | [8] 0.0743 µM
inactive: [1] | [2] | [5] | [10] | [7]

C[C@H](c1ccc(F)cc1CCCC(=O)O)N(c1cc(F)ccc1F)S(=O)(=O)c1ccc(Cl)cc1
active: [14] 26.4 µM | [3] 20.9 µM | [4] 1.48 µM | [10] 0.743 µM | [15] 6.62 µM | [8] 10.5 µM
inactive: [16] | [7]

CNc1nc(-c2ccc3c(N)n[nH]c3c2)cc(N2C[C@@H](C(=O)NC3CCCCC3)CC[C@@H]2C)n1
active: [14] 6.62 µM | [1] 2.09 µM | [3] 2.09 µM | [16] 10.5 µM | [15] 1.18 µM | [7] 18.7 µM | [8] 16.6 µM
